Assay results published in PubChem BioAssay (Tox21).
Several values for one entry are separate records, joined by “and”; a condition that tells them apart may be missing. Equal values may be shown once. Results filed as inconclusive are left out. A call without a number means that no potency is given here. More than one record can exist for a structure, and the calls need not agree. Activity calls are given as the source filed them. The call rests on the fitted dose curve; in most records, active means well fitted inhibition curve with a large enough effect in the repeat runs; inconclusive means weak or mixed curves; inactive means no such curve, though single readings can be large or run the other way.

biological target: Cytochrome P450 2D6 (Homo sapiens) (UniProt P10635); assay: Cytochrome P450 Family 2 Subfamily D Member 6 (CYP2D6) small molecule antagonists: luciferase reporter qHTS assay (AID 1671196); conditions: P450-Glo CYP2D6 enzyme assay, luciferin luminescence, 1 h; series mostly up to 115 µM; further: nearly all actives have a fitted effect of over 50% in size
Description: U.S. Tox21 Program National Center for Advancing Translational Sciences [NCATS] U.S. Environmental Protection Agency [EPA] National Institutes of Environmental Health Sciences [NIEHS] National Toxicology Program [NTP] U.S. Food and Drug Administration [FDA] Tox21 Assay Overview: Cytochrome P450 (CYP) enzymes are membrane-bound hemeproteins that play a key role in metabolism of drugs and xenobiotics. Evaluation of the effect of chemicals on CYP isozymes is useful to minimize the adverse drug reactions and toxicities in drug development process. Tox21 chemicals were tested for their effect on CYP enzyme activities by using P450-Glo (TM) screening systems (Promega Corporation, Madison, WI). These systems provide a luminescent method containing proluciferin substrates and are converted to luciferin products by CYP isozymes. The luciferin products formed are detected with a luciferin detection reagent, and the amount of light produced is proportional to CYP activity. P450-Glo (TM) CYP2D6 screening system (Catalog. No. V9890) was used to detect the compounds that interfere in CYP2D6 activity.
Tox21 Assay Protocol Summary: Two ul of enzyme-substrate mix was dispensed into medium binding white/solid 1536-well plates (Greiner Bio-One North America Inc., Monroe, NC) using a BioRaptr Flying Reagent Dispenser (FRD, Beckman Coulter, Brea, CA). […] The assay plates were incubated at room temperature for 10 min. Then 2 ul of NADPH regeneration solution was added to each well of the assay plates using an FRD and incubated at room temperature for 1 h. The reaction was stopped by adding 4 ul of detection reagent using an FRD and after 20 min incubation at room temperature the luminescence signal was measured using a ViewLux plate reader (Perkin Elmer, Shelton, CT). Data were expressed as relative luminescence units.
Potency means the concentration at half of the fitted maximal effect.

Chain of Cytochrome P450 2D6 (Homo sapiens) (P10635 whole entry, looked up): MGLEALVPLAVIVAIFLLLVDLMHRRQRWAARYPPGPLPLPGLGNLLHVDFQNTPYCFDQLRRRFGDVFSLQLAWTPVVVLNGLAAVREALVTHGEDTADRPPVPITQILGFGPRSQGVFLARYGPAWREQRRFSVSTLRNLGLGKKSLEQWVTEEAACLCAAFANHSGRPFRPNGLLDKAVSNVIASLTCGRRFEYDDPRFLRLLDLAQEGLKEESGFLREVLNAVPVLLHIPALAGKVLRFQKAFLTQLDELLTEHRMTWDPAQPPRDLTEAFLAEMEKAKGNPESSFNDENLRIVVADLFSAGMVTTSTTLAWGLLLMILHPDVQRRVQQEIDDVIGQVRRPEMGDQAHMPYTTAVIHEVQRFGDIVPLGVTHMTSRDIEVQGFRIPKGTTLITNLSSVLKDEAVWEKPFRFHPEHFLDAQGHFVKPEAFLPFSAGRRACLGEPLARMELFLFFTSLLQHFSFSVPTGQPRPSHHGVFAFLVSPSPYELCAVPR

For OCCO, which Potency is on record?
Its Potency is 34.6 µM (active) and inactive.

Which Potency does the source give for C[C@]12CCC(=O)C=C1CC[C@@H]1[C@@H]2C(=O)C[C@@]2(C)[C@H]1CC[C@]2(O)C(=O)CO here?
Its Potency is “inactive”.

How did the Potency turn out when Brc1cc(Oc2cc(Br)c(Br)c(Br)c2Br)c(Br)c(Br)c1Br was run?
The Potency was “inactive”.

With CC(C)OC=O as the compound, how does the Potency read?
The Potency was “inactive”.

Nc1ncnc2nc[nH]c12 was tested. Which Potency did it give?
Its Potency is “inactive”.

C/C=C/C(=O)O was tested. Which Potency did it give?
Its Potency is “inactive”.

Which Potency does the source give for CCCc1c(OCCCCc2nn[nH]n2)ccc(C(C)=O)c1O here?
Its Potency is “inactive”.

For C=CC(C)(CCC=C(C)C)OC(C)=O (stereo not given), which Potency is on record?
The Potency was “inactive”.

Which Potency does the source give for CC(=O)O[C@]1(C(C)=O)CC[C@H]2[C@@H]3C=C(Cl)C4=CC(=O)[C@@H]5C[C@@H]5[C@]4(C)[C@H]3CC[C@@]21C here?
The Potency was “inactive”.

Which Potency does the source give for C=C(C)C(=O)OCCOC(=O)C(=C)C here?
Its Potency is “inactive”.

How did the Potency turn out when O=C1OC2(c3cc(Br)c(O)c(Br)c3Oc3c2cc(Br)c(O)c3Br)c2c(Cl)c(Cl)c(Cl)c(Cl)c21 was run?
The Potency was 24.2 µM (active).

With Cc1ccc2c(n1)Oc1ccc(C(C)C(=O)OCC(=O)N(C)C)cc1C2 (stereo not given) as the compound, how does the Potency read?
Its Potency is 38.9 µM (active).

With Oc1ccc(O)cc1 as the compound, how does the Potency read?
Its Potency is “inactive”.

Which Potency does the source give for CCC(C)(O)CCCC(C)C (stereo not given) here?
The Potency was “inactive”.

For CC(=O)CC/C=C(\C)CCC=C(C)C, which Potency is on record?
Its Potency is “inactive”.

For CC(C)Oc1ccc2c(=O)c(-c3ccccc3)coc2c1, which Potency is on record?
The Potency was “inactive”.

Cc1[nH]c(=O)c(C#N)cc1-c1ccncc1 was tested. Which Potency did it give?
The Potency was “inactive”.

C#C[C@]1(O)CC[C@H]2[C@@H]3CCc4cc(OC)ccc4[C@H]3CC[C@@]21C was tested. Which Potency did it give?
Its Potency is “inactive”.

O=C(Nc1ccc([N+](=O)[O-])cc1Cl)c1cc(Cl)ccc1O was tested. Which Potency did it give?
Its Potency is “inactive”.

Which Potency does the source give for COC(=O)c1ccccc1 here?
The Potency was “inactive”.

CC(C)=CCCC(C)CCO (stereo not given) was tested. Which Potency did it give?
The Potency was “inactive”.

How did the Potency turn out when O=[N+]([O-])c1ccc2c(c1)Cc1ccccc1-2 was run?
The Potency was “inactive”.

CC(C(=O)O)c1cccc(C(=O)c2ccccc2)c1 (stereo not given) was tested. Which Potency did it give?
The Potency was “inactive”.

O=c1oc(=O)c2cc3c(=O)oc(=O)c3cc12 was tested. Which Potency did it give?
Its Potency is “inactive”.

With O=Cc1ccccc1O as the compound, how does the Potency read?
The Potency was “inactive”.

Which Potency does the source give for CCCCOCCOCCOCCO here?
The Potency was “inactive”.

With O=C=Nc1ccc(Cc2ccc(N=C=O)cc2)cc1 as the compound, how does the Potency read?
The Potency was “inactive”.

With COC(=O)CCC(=O)OC as the compound, how does the Potency read?
Its Potency is “inactive”.

CCCCNS(=O)(=O)c1ccccc1 was tested. Which Potency did it give?
Its Potency is “inactive”.

How did the Potency turn out when CN1C(C(=O)Nc2ccccn2)=C(O)c2ccccc2S1(=O)=O was run?
The Potency was 40.3 µM (active) and inactive.

With O=C(/C=C/c1ccccc1)OCc1ccccc1 as the compound, how does the Potency read?
The Potency was “inactive”.

How did the Potency turn out when CC1=CCC(C(C)(C)O)CC1 (stereo not given) was run?
The Potency was “inactive”.

How did the Potency turn out when O=CCCCC=O was run?
Its Potency is “inactive”.

c1ccncc1 was tested. Which Potency did it give?
Its Potency is “inactive”.

Clc1nc(Cl)c(Cl)c(Cl)c1Cl was tested. Which Potency did it give?
The Potency was “inactive”.

Which Potency does the source give for Nc1ccc(Nc2ccccc2)cc1 here?
Its Potency is 35.2 µM (active) and 35.6 µM (active).

With c1ccc2c(c1)Oc1ccccc1S2 as the compound, how does the Potency read?
The Potency was “inactive”.

For COc1ccc(C(=O)CC(=O)c2ccc(C(C)(C)C)cc2)cc1, which Potency is on record?
The Potency was 38.3 µM (active) and inactive.

Which Potency does the source give for C[C@]12CC[C@H]3[C@@H](CCC4=CC(=O)CC[C@@]43C)[C@@H]1CC[C@@H]2C(=O)CO here?
Its Potency is “inactive”.

With CCCCOCCOCCO as the compound, how does the Potency read?
The Potency was “inactive”.
